# Over roughly 2,900 compounds, “NF-kB SEAP reporter activity, fold change vs agonist alone” has its median near 0.99; the highest 2% begin near 2.6. The full list was thinned out, with the highest values kept by preference.
# Legend:
# [1] = test system: RAW-Dual; experiment: NF-kB SEAP reporter activity, fold change vs agonist alone; cytotoxicity flag (confluency mask): not cytotoxic; higher = enhanced NF-kB activity
# Method in brief: (§1)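 Library stock was pin-tooled at 50 nL into 384-well plates of RAW-Dual macrophages (50,000 cells/well, DMEM), followed 1 h later by a PRR agonist, and the cells were kept at 37 °C, 5% CO2. Supernatant collected after 20 hours was read for IRF by QuantiLuc luminescence and for NF-κB by QuantiBlue absorbance at 620 nm. Reporter activity is fold change over agonist-alone wells, and a well counted as cytotoxic when its IncuCyte confluency was below 70% of agonist controls in both mask sets.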
# [2] = test system: RAW-Dual; experiment: NF-kB SEAP reporter activity, fold change vs agonist alone; higher = enhanced NF-kB activity
# Method in brief: as §1
# [3] = test system: RAW-Dual; experiment: NF-kB SEAP reporter activity, fold change vs agonist alone; cytotoxicity flag (confluency mask): cytotoxic (confluency <70% of control); higher = enhanced NF-kB activity
# Method in brief: as §1
# [4] = agonist: ODN 1826 (TLR9) 0.5 ug/mL
# [5] = agonist: Pam2CSK4 (TLR2/6) 0.1 ug/mL
# [6] = agonist: Pam3CSK4 (TLR2/1) 0.1 ug/mL
# [7] = library stock concentration (final ~1000-fold dilution): 10 mM, cytotoxicity flag (confluency mask): not cytotoxic, agonist: Imiquimod (TLR7) […]
# [8] = library stock concentration (final ~1000-fold dilution): 10 mM, cytotoxicity flag (confluency mask): not cytotoxic, agonist: MPLA (TLR4) […]
smiles,measurement,setting,value
Nc1ccn(C2OC(CO)C(O)C2O)c(=O)n1 (centres undefined) (library stock concentration (final ~1000-fold dilution): 10 mM water),NF-kB SEAP reporter activity,[1]; agonist: LPS (TLR4) 0.1 ug/mL,1.92
same,NF-kB SEAP reporter activity,[1]; [4],1.7
same,NF-kB SEAP reporter activity,[1]; [5],1.85
same,NF-kB SEAP reporter activity,[1]; [6],1.83
Nc1ccn(C2OC(CO)C(O)C2O)c(=O)n1 (centres undefined),NF-kB SEAP reporter activity,"[2]; library stock concentration (final ~1000-fold dilution): 10 mM water, cytotoxicity flag (confluency mask): not cytotoxic, agonist: Imiquimod (TLR7) […]",1.46
same,NF-kB SEAP reporter activity,"[2]; library stock concentration (final ~1000-fold dilution): 10 mM water, cytotoxicity flag (confluency mask): not cytotoxic, agonist: MPLA (TLR4) […]",1.33
Nc1ncn(C2CC(O)C(CO)O2)c(=O)n1 (centres undefined),NF-kB SEAP reporter activity,[2]; [7],1.58
same,NF-kB SEAP reporter activity,[2]; [8],1.38
Nc1ncn(C2CC(O)C(CO)O2)c(=O)n1 (centres undefined) (library stock concentration (final ~1000-fold dilution): 10 mM),NF-kB SEAP reporter activity,[1]; agonist: LPS (TLR4) 0.1 ug/mL,1.55
same,NF-kB SEAP reporter activity,[1]; [4],1.41
same,NF-kB SEAP reporter activity,[1]; [5],1.14
same,NF-kB SEAP reporter activity,[1]; [6],1.26
Nc1ncn(C2OC(CO)C(O)C2O)c(=O)n1 (centres undefined) (library stock concentration (final ~1000-fold dilution): 10 mM),NF-kB SEAP reporter activity,[1]; agonist: LPS (TLR4) 0.1 ug/mL,1.06
same,NF-kB SEAP reporter activity,[1]; [4],1.91
same,NF-kB SEAP reporter activity,[1]; [5],0.631
same,NF-kB SEAP reporter activity,[1]; [6],0.71
Nc1ncn(C2OC(CO)C(O)C2O)c(=O)n1 (centres undefined),NF-kB SEAP reporter activity,[2]; [7],2.59
same,NF-kB SEAP reporter activity,[2]; [8],2.47
O=C(O)CC(C(=O)O)N1C(=O)/C(=C2/C(=O)Nc3ccc(Br)cc32)SC1=S (centres undefined) (library stock concentration (final ~1000-fold dilution): 10 mM),NF-kB SEAP reporter activity,[1]; agonist: LPS (TLR4) 0.1 ug/mL,0.98
same,NF-kB SEAP reporter activity,[1]; [4],1.56
same,NF-kB SEAP reporter activity,[1]; [5],1.02
same,NF-kB SEAP reporter activity,[1]; [6],1.06
O=C(O)CC(C(=O)O)N1C(=O)/C(=C2/C(=O)Nc3ccc(Br)cc32)SC1=S (centres undefined),NF-kB SEAP reporter activity,[2]; [7],1.33
same,NF-kB SEAP reporter activity,[2]; [8],1.72
COc1ccccc1Oc1c(NS(=O)(=O)c2ccc(C(C)(C)C)cc2)nc(-c2ncccn2)nc1OCCO.O,NF-kB SEAP reporter activity,[2]; [7],1.02
same,NF-kB SEAP reporter activity,[2]; [8],1.1
COc1ccccc1Oc1c(NS(=O)(=O)c2ccc(C(C)(C)C)cc2)nc(-c2ncccn2)nc1OCCO.O (library stock concentration (final ~1000-fold dilution): 10 mM),NF-kB SEAP reporter activity,[1]; agonist: LPS (TLR4) 0.1 ug/mL,1.15
same,NF-kB SEAP reporter activity,[1]; [4],1.01
same,NF-kB SEAP reporter activity,[1]; [5],1.06
same,NF-kB SEAP reporter activity,[1]; [6],1.1
CC(C)OC(=O)CCC/C=C\CC1C(O)CC(O)C1CCC(O)CCc1ccccc1 (centres undefined),NF-kB SEAP reporter activity,[2]; [8],1.43
CC(C)OC(=O)CCC/C=C\CC1C(O)CC(O)C1CCC(O)CCc1ccccc1 (centres undefined) (library stock concentration (final ~1000-fold dilution): 10 mM),NF-kB SEAP reporter activity,[1]; agonist: LPS (TLR4) 0.1 ug/mL,1.4
same,NF-kB SEAP reporter activity,[1]; [4],0.911
same,NF-kB SEAP reporter activity,[1]; [5],1.1
same,NF-kB SEAP reporter activity,[1]; [6],0.929
COc1cc(OC)c(/C=C2/C(=O)Nc3ccccc32)c(OC)c1,NF-kB SEAP reporter activity,[2]; [7],1.62
same,NF-kB SEAP reporter activity,[2]; [8],1.67
COc1ccc(C(=C2C(=O)Nc3ccccc32)c2ccc(OC)cc2)cc1 (library stock concentration (final ~1000-fold dilution): 10 mM),NF-kB SEAP reporter activity,[1]; agonist: LPS (TLR4) 0.1 ug/mL,1.04
same,NF-kB SEAP reporter activity,[1]; [4],0.585
same,NF-kB SEAP reporter activity,[1]; [5],0.692
same,NF-kB SEAP reporter activity,[1]; [6],0.323
COc1cc(OC)c(/C=C2/C(=O)Nc3ccccc32)c(OC)c1 (library stock concentration (final ~1000-fold dilution): 10 mM),NF-kB SEAP reporter activity,[1]; agonist: LPS (TLR4) 0.1 ug/mL,3.21
same,NF-kB SEAP reporter activity,[1]; [4],2.56
same,NF-kB SEAP reporter activity,[1]; [5],1.33
same,NF-kB SEAP reporter activity,[1]; [6],1.92
COc1ccc(C(=C2C(=O)Nc3ccccc32)c2ccc(OC)cc2)cc1,NF-kB SEAP reporter activity,[2]; [7],0.748
same,NF-kB SEAP reporter activity,[2]; [8],0.978
Cc1c[nH]c(C=C2C(=O)Nc3ccccc32)c1CCC(=O)O,NF-kB SEAP reporter activity,[2]; [7],0.662
same,NF-kB SEAP reporter activity,[2]; [8],0.848
Cc1c[nH]c(C=C2C(=O)Nc3ccccc32)c1CCC(=O)O (library stock concentration (final ~1000-fold dilution): 10 mM),NF-kB SEAP reporter activity,[1]; agonist: LPS (TLR4) 0.1 ug/mL,0.665
same,NF-kB SEAP reporter activity,[1]; [4],0.926
same,NF-kB SEAP reporter activity,[1]; [5],0.983
same,NF-kB SEAP reporter activity,[1]; [6],0.647
NC(N)=NCCCC(N)C(=O)NC(CCCN=C(N)N)C(=O)N1CCCC1C(=O)N1CC(O)CC1C(=O)NCC(=O)NC(Cc1cccs1)C(=O)NC(CO)C(=O)N1Cc2ccccc2CC1C(=O)N1C(C(=O)NC(CCCN=C(N)N)C(=O)O)CC2CCCCC21 (centres undefined),NF-kB SEAP reporter activity,"[2]; library stock concentration (final ~1000-fold dilution): 2 mM water, cytotoxicity flag (confluency mask): not cytotoxic, agonist: Imiquimod (TLR7) […]",0.945
same,NF-kB SEAP reporter activity,"[2]; library stock concentration (final ~1000-fold dilution): 2 mM water, cytotoxicity flag (confluency mask): not cytotoxic, agonist: MPLA (TLR4) […]",1.05
NC(N)=NCCCC(N)C(=O)NC(CCCN=C(N)N)C(=O)N1CCCC1C(=O)N1CC(O)CC1C(=O)NCC(=O)NC(Cc1cccs1)C(=O)NC(CO)C(=O)N1Cc2ccccc2CC1C(=O)N1C(C(=O)NC(CCCN=C(N)N)C(=O)O)CC2CCCCC21 (centres undefined) (library stock concentration (final ~1000-fold dilution): 2 mM water),NF-kB SEAP reporter activity,[1]; agonist: LPS (TLR4) 0.1 ug/mL,0.985
same,NF-kB SEAP reporter activity,[1]; [4],1.06
same,NF-kB SEAP reporter activity,[1]; [5],1.1
same,NF-kB SEAP reporter activity,[1]; [6],0.962
CC12CC(O)C3CC1(O[C@@H]1O[C@H](CO)[C@@H](O)[C@H](O)[C@H]1O)C3(COC(=O)c1ccccc1)C(=O)O2 (some centres undefined) (library stock concentration (final ~1000-fold dilution): 10 mM),NF-kB SEAP reporter activity,[1]; agonist: LPS (TLR4) 0.1 ug/mL,1.24
same,NF-kB SEAP reporter activity,[1]; [4],1.12
same,NF-kB SEAP reporter activity,[1]; [5],1.1
same,NF-kB SEAP reporter activity,[1]; [6],1.06
CC12CC(O)C3CC1(O[C@@H]1O[C@H](CO)[C@@H](O)[C@H](O)[C@H]1O)C3(COC(=O)c1ccccc1)C(=O)O2 (some centres undefined),NF-kB SEAP reporter activity,[2]; [7],1.03
same,NF-kB SEAP reporter activity,[2]; [8],1.03
CNCCCC1c2ccccc2C=Cc2ccccc21.Cl,NF-kB SEAP reporter activity,"[2]; library stock concentration (final ~1000-fold dilution): 10 mM, cytotoxicity flag (confluency mask): cytotoxic (confluency <70% of control), agonist: Imiquimod (TLR7) […]",1.28
same,NF-kB SEAP reporter activity,"[2]; library stock concentration (final ~1000-fold dilution): 10 mM, cytotoxicity flag (confluency mask): cytotoxic (confluency <70% of control), agonist: MPLA (TLR4) […]",1.62
CNCCCC1c2ccccc2C=Cc2ccccc21.Cl (library stock concentration (final ~1000-fold dilution): 10 mM),NF-kB SEAP reporter activity,[3]; agonist: LPS (TLR4) 0.1 ug/mL,0.947
same,NF-kB SEAP reporter activity,[3]; [4],0.644
same,NF-kB SEAP reporter activity,[3]; [5],0.63
same,NF-kB SEAP reporter activity,[3]; [6],0.687
CCCCNc1ccc(C(=O)OCCN(C)C)cc1.Cl (library stock concentration (final ~1000-fold dilution): 10 mM),NF-kB SEAP reporter activity,[1]; agonist: LPS (TLR4) 0.1 ug/mL,1.38
same,NF-kB SEAP reporter activity,[1]; [4],0.759
same,NF-kB SEAP reporter activity,[1]; [5],1.13
same,NF-kB SEAP reporter activity,[1]; [6],1.17
CCCCNNC(=O)c1ccc(Br)cc1,NF-kB SEAP reporter activity,[2]; [7],1.95
same,NF-kB SEAP reporter activity,[2]; [8],2.28
CCCCNc1ccc(C(=O)OCCN(C)C)cc1.Cl,NF-kB SEAP reporter activity,[2]; [7],0.843
same,NF-kB SEAP reporter activity,[2]; [8],1.04
